Data published in PubChem BioAssay (NCATS).
Where “and” joins values, the source holds several entries; their conditions need not be identical. Identical values can stand only once. Results filed as inconclusive are left out. Calls of active or inactive are those of the source. Unless noted, the call rests on the fitted dose curve; in most records, active means well fitted curve in the direction sought with a large enough effect; inconclusive means small, poorly fitted or top-dose-only effect, or another doubt; inactive means no such curve, though single readings can be large; an effect the other way counts as inactive or inconclusive.

Columns and labels:
[1] = biological target: Arylsulfatase A (Homo sapiens) (UniProt P15289); assay: qHTS screen for enhancers of Arylsulfatase A (ASA1): LOPAC Validation Assay (AID 720538); further: 0% is about no effect
How it was run: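 First, ASA-I179S fibroblasts from an MLD patient adhered for 6 hrs. Next, compounds were added for 48h. Then pNCS substrate (0.5mM final) with lysis buffer reacted 14h at room temperature before NaOH stop and fluorescence measurement.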

[2] = qHTS assay to identify small molecules that stimulate interleukin-8 (IL-8) secretion (AID 651758; active means well fitted activation curve with a large enough effect in the signal ratio; the % refers to the signal ratio; further: 0% is about no effect)
How it was run: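 Compounds are added to THP-1 cells (2000 per well) and left 16 hrs at 37 C. A labeled anti-IL-8 antibody pair is then added, and IL-8 secretion is measured by time-resolved FRET after 1-3 hrs at room temperature.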

[3] = qHTS assay for environmental chemicals that activate the Aryl hydrocarbon Receptor (AhR) signaling pathway (AID 651777); details: 1A2-DRE human hepatoma cells, luciferase, 24 h; activation: stronger effect = higher value; further: nearly all actives have a fitted effect of over 15% in size; further: potency means the concentration at half of the fitted maximal effect; on activation: % of control where 0% means no effect
How it was run: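 Luminescence read-out: One-Glo added for 30 min at RT after 24 hr compound treatment (37 C, 5% CO2) of human hepatoma cells expressing a DRE/CYP1A2 promoter–luciferase reporter; increased signal indicates AhR activation.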

[4] = biological target: Peroxisome proliferator-activated receptor alpha (Homo sapiens) (UniProt Q07869); assay: qHTS assay for small molecule agonists of the peroxisome proliferator-activated receptor alpha (PPARalpha) signaling pathway (AID 651778); details: PathHunter PPARalpha complementation, chemiluminescence, 6 h; max response: stronger effect = higher value; further: % of control where 0% means no effect
How it was run: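 Enzyme-fragment complementation assay in which ligand-bound PPARalpha translocates and forms an active enzyme that generates chemiluminescence. Cells were plated overnight, exposed to compound for 6 hr at 37 C, and then given detection reagent for 60 min at room temperature.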

[5] = biological target: Nuclear receptor ROR-gamma (Homo sapiens) (UniProt P51449); assay: qHTS assay for small molecule antagonists of the retinoid-related orphan receptor gamma (ROR-gamma) signaling pathway (AID 651802);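 further: CHO cells with doxycycline-induced ROR-gamma expression; luciferase reporter luminescence driven by ROR response element; series mostly up to about 92 µM; on the % scale 0 is the no-effect control and ±100 the full control effect; nearly all actives have a fitted effect of over 60% in size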
How it was run: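 Luciferase read-out: ONE-Glo luminescence after 30 min at room temperature, following 16hr doxycycline induction at 37C, 5% CO2 of CHO cells with TET-inducible ROR and RORE-LUC reporter; decreased luminescence = reduced reporter activity.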

[6] = qHTS assay for small molecule antagonists of the retinoid-related orphan receptor gamma (ROR-gamma) signaling pathway - cell viability counter screen (AID 720652; active means well fitted curve in the direction sought with a large enough effect in the repeat runs; an effect the other way counts as inactive or inconclusive;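 further: CHO reporter cells with doxycycline-induced ROR-gamma expression; series mostly up to about 92 µM; compound exposure lasted 16 hr before ATP read; on the % scale 0 is the no-effect control and ±100 the full control effect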)
How it was run: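 CHO RORE-LUC/TET-ROR line, 1,000 cells/well, 37 C 5% CO2 5 hr; cpd or DMSO + doxycycline induction, 16 hr. CellTiter-Glo, 30 min RT, luminescence = ATP content.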

[7] = qHTS assay for small molecule agonists of the antioxidant response element (ARE) signaling pathway measured by Nrf2-dependant transcriptional activity - cell viability counter screen (AID 720653; active means well fitted curve in the direction sought with a large enough effect in the repeat runs; an effect the other way counts as inactive or inconclusive; further: on the % scale 0 is the no-effect control and ±100 the full control effect); details: ARE-bla HepG2 viability, CellTiter-Glo ATP luminescence, 16 h; stronger effect = lower value
How it was run: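 ARE-bla HepG2 cells treated with compounds for 16 h at 37C; this counter screen measures viability as intracellular ATP by CellTiter-Glo luminescence after 30 min at room temperature.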

[8] = qHTS assay for cell viability of HEK293 cells (AID 743288); details: ATP luminescence (CellTiter-Glo), 18 h; max response: stronger effect = lower value; further: on the % scale 0 is the no-effect control and ±100 the full control effect; nearly all actives have a fitted effect of over 50% in size
How it was run: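 Quantitative high-throughput screen: compounds were pinned onto parental HEK293 cells (2,000 per well) after a minimum 5 h settling at 37 C, incubated 18 h at 37 C, and intracellular ATP measured by luciferase luminescence.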

[9] = qHTS assay for cell viability of the p53RE-bla HCT-116 cell line (AID 743292); further: on the % scale 0 is the no-effect control and ±100 the full control effect; nearly all actives have a fitted effect of over 55% in size
How it was run: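 Luminescent ATP quantitation (CellTiter-Glo) served as the viability read-out; reagent was added after 16 h compound exposure at 37 C and read after 30 min at room temperature. Cells: p53RE-bla HCT-116, 4,000 per well.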

[10] = biological target: Hexokinase-4 (Homo sapiens) + Glucokinase regulatory protein (Homo sapiens) (UniProt P35557+Q14397); assay: qHTS assay for inhibitors of recombinant human GCK-GKRP interaction: Diaphorase-coupled assay (AID 743205)
How it was run: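 Inhibitors of the GCK–GKRP complex relieve GKRP suppression of GCK, detected through a G6PDH–diaphorase cascade reducing resazurin. Human GST-GCK and FLAG-GKRP are used at 10 nM with 5 mM glucose and 0.4 mM ATP.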

[11] = qHTS Assay for Identifying Gametocytocidal Compounds (AID 743244); further: potency means the concentration at half of the fitted maximal effect;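 on max response: on the % scale 0 is the no-effect control and ±100 the full control effect; actives lower the fluorescent signal which means gametocytes are killed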; details: P. falciparum 3D7 stage III-V gametocytes, alamarBlue, 72 h; max response: stronger effect = lower value
How it was run: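 In this qHTS viability screen, late-stage 3D7 gametocytes are incubated with compound for 72 h, then with alamarBlue for 24 h; reduced resorufin fluorescence marks killing.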

[12] = qHTS assay for small molecule agonists of the antioxidant response element (ARE) signaling pathway measured by Nrf2-dependant transcriptional activity (AID 720636; active means well fitted curve in the direction sought with a large enough effect in the repeat runs; an effect the other way counts as inactive or inconclusive;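 further: HepG2 cells with an ARE-driven luciferase reporter; % of control where 0% means no effect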)
How it was run: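 HepG2 ARE-luc reporter line, 1% dialyzed FBS; 6 hr attachment at 37 C, compound pinned in, 16 hr at 37 C/5% CO2; ONE-Glo, 30 min RT, luminescence read.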

[13] = qHTS for Activators of Parkin Expression: LOPAC Validation Assay (NLuc Reporter) (AID 720572; further: potency means the concentration at half of the fitted maximal effect)
How it was run: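 NLuc signal, read 10 min after reagent and following a prior FLuc read, is normalized to DMSO (0) and positive controls (100%). Cells: neuronal Parkin-promoter coincidence reporter line; compounds tested 7-point, 24 h, 37 C, 5% CO2.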

Sequence of Peroxisome proliferator-activated receptor alpha (Homo sapiens) (Q07869 whole entry, looked up, the tested form may be a part): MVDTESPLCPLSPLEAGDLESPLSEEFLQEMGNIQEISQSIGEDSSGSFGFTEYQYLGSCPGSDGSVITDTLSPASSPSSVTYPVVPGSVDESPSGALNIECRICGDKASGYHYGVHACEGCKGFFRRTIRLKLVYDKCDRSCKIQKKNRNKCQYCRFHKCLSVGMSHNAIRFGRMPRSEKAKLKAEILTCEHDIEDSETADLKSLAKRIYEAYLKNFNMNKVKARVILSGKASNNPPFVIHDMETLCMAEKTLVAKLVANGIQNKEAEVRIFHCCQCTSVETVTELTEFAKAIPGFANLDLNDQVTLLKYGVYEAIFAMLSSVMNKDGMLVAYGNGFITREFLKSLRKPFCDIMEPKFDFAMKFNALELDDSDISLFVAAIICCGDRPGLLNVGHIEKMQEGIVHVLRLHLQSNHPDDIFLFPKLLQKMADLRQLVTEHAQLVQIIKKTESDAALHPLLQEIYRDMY
Sequence of Arylsulfatase A (Homo sapiens) (P15289 whole entry, looked up): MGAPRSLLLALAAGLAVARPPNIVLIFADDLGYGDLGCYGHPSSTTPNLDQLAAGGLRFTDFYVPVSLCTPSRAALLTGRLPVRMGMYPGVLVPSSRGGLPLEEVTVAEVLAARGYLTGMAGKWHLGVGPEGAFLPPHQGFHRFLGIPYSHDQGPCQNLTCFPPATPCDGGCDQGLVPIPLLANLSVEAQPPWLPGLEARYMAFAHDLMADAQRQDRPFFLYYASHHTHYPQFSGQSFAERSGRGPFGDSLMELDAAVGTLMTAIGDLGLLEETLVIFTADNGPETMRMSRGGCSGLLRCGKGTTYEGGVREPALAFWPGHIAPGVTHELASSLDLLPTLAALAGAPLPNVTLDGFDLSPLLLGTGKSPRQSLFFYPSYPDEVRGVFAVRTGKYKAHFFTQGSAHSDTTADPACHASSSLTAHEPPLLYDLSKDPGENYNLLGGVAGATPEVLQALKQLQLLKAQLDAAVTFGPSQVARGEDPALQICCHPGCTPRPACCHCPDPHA
Sequence of Hexokinase-4 (Homo sapiens) + Glucokinase regulatory protein (Homo sapiens) (P35557 whole entry, looked up): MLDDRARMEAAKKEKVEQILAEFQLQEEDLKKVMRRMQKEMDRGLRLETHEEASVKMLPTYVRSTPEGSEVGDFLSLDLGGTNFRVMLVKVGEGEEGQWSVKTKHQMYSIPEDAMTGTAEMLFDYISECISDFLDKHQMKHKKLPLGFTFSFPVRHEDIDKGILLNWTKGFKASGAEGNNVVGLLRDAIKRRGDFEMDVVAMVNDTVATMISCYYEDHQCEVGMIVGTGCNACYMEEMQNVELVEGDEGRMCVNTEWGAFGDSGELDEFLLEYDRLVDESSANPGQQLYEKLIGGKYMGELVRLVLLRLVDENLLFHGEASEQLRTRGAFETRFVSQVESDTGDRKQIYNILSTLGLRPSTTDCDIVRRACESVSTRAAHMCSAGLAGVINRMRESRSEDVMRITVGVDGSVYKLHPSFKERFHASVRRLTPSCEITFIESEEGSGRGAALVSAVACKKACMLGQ
Sequence of Hexokinase-4 (Homo sapiens) + Glucokinase regulatory protein (Homo sapiens) (Q14397 whole entry, looked up): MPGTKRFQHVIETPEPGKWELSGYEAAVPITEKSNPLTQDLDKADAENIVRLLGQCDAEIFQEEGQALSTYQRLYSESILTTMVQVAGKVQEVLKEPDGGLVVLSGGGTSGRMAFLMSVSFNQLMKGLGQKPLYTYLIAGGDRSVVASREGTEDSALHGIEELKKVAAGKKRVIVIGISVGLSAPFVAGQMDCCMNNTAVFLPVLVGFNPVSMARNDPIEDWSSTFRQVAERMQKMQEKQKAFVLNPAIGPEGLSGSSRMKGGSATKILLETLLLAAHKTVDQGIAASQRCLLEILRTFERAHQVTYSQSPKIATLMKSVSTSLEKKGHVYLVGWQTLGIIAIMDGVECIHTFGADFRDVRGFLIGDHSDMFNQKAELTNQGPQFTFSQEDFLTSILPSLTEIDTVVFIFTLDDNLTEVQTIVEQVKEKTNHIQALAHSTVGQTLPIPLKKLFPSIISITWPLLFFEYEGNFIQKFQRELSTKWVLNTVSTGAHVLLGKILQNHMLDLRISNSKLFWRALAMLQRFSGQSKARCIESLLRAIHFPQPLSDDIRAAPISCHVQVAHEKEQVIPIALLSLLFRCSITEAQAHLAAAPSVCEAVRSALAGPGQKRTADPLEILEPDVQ
Sequence of Nuclear receptor ROR-gamma (Homo sapiens) (P51449 whole entry, looked up): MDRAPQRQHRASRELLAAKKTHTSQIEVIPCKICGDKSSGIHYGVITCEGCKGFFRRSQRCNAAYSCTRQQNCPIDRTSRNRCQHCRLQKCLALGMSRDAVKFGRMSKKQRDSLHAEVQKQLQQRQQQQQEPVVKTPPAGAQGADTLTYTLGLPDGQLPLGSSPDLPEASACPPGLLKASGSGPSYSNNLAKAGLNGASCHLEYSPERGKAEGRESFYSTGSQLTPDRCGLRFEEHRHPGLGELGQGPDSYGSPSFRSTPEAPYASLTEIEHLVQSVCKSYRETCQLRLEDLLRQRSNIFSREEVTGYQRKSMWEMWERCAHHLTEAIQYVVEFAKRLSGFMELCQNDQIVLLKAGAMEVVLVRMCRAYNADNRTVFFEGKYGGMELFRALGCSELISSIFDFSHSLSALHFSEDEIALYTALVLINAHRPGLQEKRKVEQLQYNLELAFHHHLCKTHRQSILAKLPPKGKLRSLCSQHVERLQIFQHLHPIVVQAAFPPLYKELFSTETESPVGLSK

NC(N)=NC(=O)c1nc(Cl)c(N)nc1N
inactive: Potency [1]

CNC(=O)Oc1cccc2ccccc12
inactive: Potency [2] | max response [4] -0.498% and -1.3% | Potency [5] | Potency [6] | max response [7] 6.76% and -21.4% | max response [8] -4.95% and -11.8% | outcome [9]
active: Potency [3] 39.8 µM and 35.5 µM

CCOC(=O)Nc1ccc(NCc2ccc(F)cc2)nc1N
inactive: Potency [1] | outcome [10]
active: Potency [11] 3.55 µM

CCCCCCCCC(=O)NCc1ccc(O)c(OC)c1
inactive: max response [4] 1.45% | Potency [12] | max response [7] -1.94% | max response [8] -11.8% | outcome [9]

COC(=O)C1=C(C)NC(C)=C(C(=O)OC)C1c1ccccc1[N+](=O)[O-]
active: Potency [13] 23.1 µM

C=CCOC(Cn1ccnc1)c1ccc(Cl)cc1Cl (stereo unspecified)
inactive: activation [3] 11.9% and 13.2% | max response [4] -1.42% and 0.577% | Potency [12] | max response [7] -15.2% and -7.32% | max response [8] -18.6% and -17% | outcome [9]

COP(=S)(OC)Oc1ccc(Sc2ccc(OP(=S)(OC)OC)cc2)cc1
inactive: activation [3] 6.46% | max response [4] 7.57% | max response [7] -17.2% | max response [11] 1.05% | max response [8] -12.2% | outcome [9]

O=C(NC(=O)c1c(F)cccc1F)Nc1cc(Cl)c(OC(F)(F)C(F)C(F)(F)F)cc1Cl (stereo unspecified)
inactive: activation [3] 0.163% | max response [4] 14.7% | Potency [12] | max response [7] -21.7% | max response [8] -27.8% | outcome [9]
